The values that follow come from PubChem BioAssay.

Experiment [1] is described as follows: compounds binding Alexa647 anti-His antibody – biochemical, small-molecule microarray, 635 nm fluorescence, artefact control for SMM control protein annotation, primary screen (AID 1128).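 Further: score merges feature fluorescence with signal-to-noise for each printed compound spot.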 The note with it: higher = more signal.
The test system of experiment [2] is Human papillomavirus type 1a E7 protein (residues 1-88). As to the kind of experiment: HPV1a E7 small-molecule binders, primary screen, biochemical, small-molecule microarray, residues 1-88, 635 nm (AID 1129). The note with it: small-molecule microarray binding, fluorescence 635 nm; higher = more signal.
Experiment [3] addresses Focal adhesion kinase 1 (Homo sapiens) (UniProt Q05397). As to the kind of experiment: PTK2 protein binding on printed compound slides – biochemical, small-molecule microarray, 635/667 nm fluorescence, BSA, DTT, primary screen (AID 1130).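 Further: composite of spot emission at 667 nm and signal to noise over triplicate slides.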 The note with it: 635 nm fluorescence, higher = more signal.
The subject of experiment [4] is Fibrinogen (Alexa647-labelled). As to the kind of experiment: Alexa647-fibrinogen binding to printed small molecules – biochemical, small-molecule microarray, 635/667 nm fluorescence, artefact control for SMM control-protein annotation, profiling panel (AID 1131).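 Further: z-score merges 667 nm fluorescence with per-spot signal-to-noise over triplicate slides.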 The note with it: fibrinogen-A647 binding fluorescence, higher = more signal.
Experiment [5] has as its target Follistatin (Homo sapiens) (UniProt P19883). The experiment in a line: FST protein binding to printed compounds – biochemical, small-molecule microarray, 635/667 nm fluorescence, primary screen (AID 1132). Particulars: 635 nm fluorescence, higher = more signal.
Experiment [6] concerns the target Fibroblast growth factor 2 (Homo sapiens) (UniProt P09038). The experiment in a line: basic fibroblast growth factor binding to printed compounds – biochemical, small-molecule microarray, 635/667 nm fluorescence, primary screen (AID 1133). Particulars: FGF2, fluorescence 635/667, higher = more signal.
Experiment [7] in a line: JC-1 mitochondrial potential readout, lung cancer cells – cell-based, A549, JC-1 fluorescence, basal, 24 h, 100 nL, profiling panel (AID 1138).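 Further: A549 lung adenocarcinoma cells under basal conditions with no added stimulus; test concentration not given here.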 The note with it: higher = more signal.
The subject of experiment [8] is Lefty1. The experiment in a line: Lefty1 protein binding to printed compounds – biochemical, small-molecule microarray, 635/667 nm fluorescence, primary screen (AID 1139). Particulars: fluorescence 635/667, higher = more signal.
For experiment [9], the system named is wheat germ agglutinin (Triticum aestivum), Alexa647-labelled. The experiment in a line: Alexa647-WGA lectin binding to printed small molecules – biochemical, small-molecule microarray, 635/667 nm fluorescence, artefact control for SMM control-protein annotation, profiling panel (AID 1140).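 Further: score merges 667 nm feature emission with signal to noise over triplicate slides.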 The note with it: WGA-A647 binding, 635 nm fluorescence, higher = more signal.

The target in experiment [10] is Luciferin 4-monooxygenase (Photinus pyralis) (UniProt P08659). As to the kind of experiment: inhibition of purified Photinus pyralis luciferase – biochemical, luminescence, purified enzyme, 2006 set, primary screen (AID 1141).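 Further: cell-free assay with purified firefly luciferase at 100 ng per well in PBS; test concentration not given here.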 Particulars: purified firefly luciferase, SteadyGlo luminescence, 30 min; higher = more signal, called active from +8 up or from −8 down.
Luciferin 4-monooxygenase (Photinus pyralis), sequence (P08659 whole entry, looked up): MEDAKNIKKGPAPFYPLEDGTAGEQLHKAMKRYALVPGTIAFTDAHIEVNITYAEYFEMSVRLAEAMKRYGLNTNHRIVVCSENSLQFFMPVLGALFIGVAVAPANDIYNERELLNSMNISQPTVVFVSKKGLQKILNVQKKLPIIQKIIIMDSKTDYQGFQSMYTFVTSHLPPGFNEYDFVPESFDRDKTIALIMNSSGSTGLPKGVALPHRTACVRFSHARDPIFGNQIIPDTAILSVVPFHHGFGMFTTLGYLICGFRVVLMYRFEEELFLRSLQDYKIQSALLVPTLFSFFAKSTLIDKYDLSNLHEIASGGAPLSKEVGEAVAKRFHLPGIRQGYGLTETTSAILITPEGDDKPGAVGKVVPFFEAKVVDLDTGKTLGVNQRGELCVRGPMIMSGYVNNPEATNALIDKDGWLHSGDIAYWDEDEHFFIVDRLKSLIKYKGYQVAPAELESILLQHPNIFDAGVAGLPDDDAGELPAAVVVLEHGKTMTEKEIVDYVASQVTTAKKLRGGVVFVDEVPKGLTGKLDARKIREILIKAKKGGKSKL
For experiment [11], the system named is Wnt5a (protein binding on small-molecule microarray). The experiment in a line: small molecules binding Wnt5a protein – biophysical, small-molecule microarray, 635/667 nm fluorescence, primary screen (AID 1142).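 Further: fluorescence read at 667 nm with signal to noise per printed feature.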 Particulars: 635 nm fluorescence, higher = more signal.
Experiment [12] can be described thus: ATP-based viability of Huh7 replicon cells – cell-based, CellTiter-Glo luminescence, basal, 48 h, cytotoxicity control for HCV replication inhibitor project, primary screen (AID 1143).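 Further: Huh7 hepatoma cells carrying a hepatitis C replication reporter with no stimulus; test concentration not given here.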 Particulars: higher = more signal, called active from +8 up or from −8 down. A general note: Replicon systems follow genome replication, usually without infectious particles.
Experiment [13] in a line: Pseudomonas biofilm growth suppression – PAO1 strain, BacTiter-Glo luminescence, LB-PBS, primary screen (AID 1144). Particulars: P. aeruginosa PAO1 biofilm, 12 h, higher = more signal.
Experiment [14] can be described thus: basal CRE-LacZ reporter activity in PC12 – cell-based, unstimulated, primary screen (AID 1145). The note with it: no forskolin, luminescence, 4.5 h, higher = more signal, called active from +8 up or from −8 down.
Experiment [15] can be described thus: forskolin-driven CRE-LacZ activity in PC12 – cell-based, CRE-LacZ reporter, forskolin-stimulated, primary screen (AID 1146).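 Further: PC12 cells with 6xCRE LacZ reporter stimulated by forskolin 10 µM; beta-galactosidase reporter signal reflecting CREB driven transcription.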 Particulars: luminescence, 4.5 h, higher = more signal, called active from +8 up or from −8 down.
Experiment [16] addresses Streptavidin (Streptomyces avidinii) (UniProt P22629). The experiment in a line: compounds binding control protein streptavidin – biophysical, small-molecule microarray, 635/667 nm fluorescence, artefact control for SMM compound annotation, primary screen (AID 1147).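 Further: signal reflects streptavidin binding to arrayed compounds as a control protein.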 Particulars: higher = more signal.
Experiment [17] can be described thus: probe aInhba binding on compound microarray – biochemical, small-molecule microarray, 635/667 nm fluorescence, primary screen (AID 1148).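 Further: score merges 667nm spot fluorescence with signal-to-noise for antibody binding to printed compounds.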 Particulars: higher = more signal.
For experiment [18], the target named is Torsin-1A (Homo sapiens) (UniProt O14656). The experiment in a line: TOR1A wild-type binding on microarray – cell lysate, small-molecule microarray, lysate, 635/667 nm, primary screen (AID 1149). Particulars: COS7 hTOR1A-WT lysate, 635 nm fluorescence, higher = more signal.
Torsin-1A (Homo sapiens), sequence (O14656 whole entry, looked up): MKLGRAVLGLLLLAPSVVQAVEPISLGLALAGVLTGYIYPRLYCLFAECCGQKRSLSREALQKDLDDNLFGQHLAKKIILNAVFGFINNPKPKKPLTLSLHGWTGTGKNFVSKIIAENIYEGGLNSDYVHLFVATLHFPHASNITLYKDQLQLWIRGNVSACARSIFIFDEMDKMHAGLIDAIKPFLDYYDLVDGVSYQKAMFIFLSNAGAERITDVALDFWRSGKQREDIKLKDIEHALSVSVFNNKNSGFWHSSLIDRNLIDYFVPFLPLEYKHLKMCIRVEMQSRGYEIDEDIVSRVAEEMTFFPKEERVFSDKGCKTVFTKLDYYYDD
Experiment [19] has the same target. The experiment in a line: torsin A mutant lysate binding on microarrays – cell lysate, small-molecule microarray, COS7 lysate, 635/667 nm fluorescence, primary screen (AID 1150).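 Further: score pools 667 nm emission and signal to noise measuring lysate protein binding.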 The note with it: COS7 hTOR1A mutant lysate, 635 nm fluorescence, higher = more signal.
Experiment [20] has as its system Sonic hedgehog protein (Shh). As to the kind of experiment: Sonic hedgehog microarray binding compounds – biochemical, small-molecule microarray, 635/667 nm fluorescence, primary screen (AID 1151).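 Further: Shh protein binding to compounds spotted on small-molecule microarray slides; score combines spot fluorescence intensity with signal-to-noise across triplicate slides.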 Particulars: 635 nm fluorescence, higher = more signal.

Activity calls are given as the source filed them. Unless noted, how the calls were made is not given here.

Streptavidin (Streptomyces avidinii), sequence (P22629 whole entry, looked up): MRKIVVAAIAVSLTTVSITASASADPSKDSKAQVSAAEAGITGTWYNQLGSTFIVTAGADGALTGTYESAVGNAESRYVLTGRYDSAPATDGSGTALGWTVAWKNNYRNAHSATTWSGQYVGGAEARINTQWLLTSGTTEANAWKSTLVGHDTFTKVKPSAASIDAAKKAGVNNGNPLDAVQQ
Follistatin (Homo sapiens), sequence (P19883 whole entry, looked up): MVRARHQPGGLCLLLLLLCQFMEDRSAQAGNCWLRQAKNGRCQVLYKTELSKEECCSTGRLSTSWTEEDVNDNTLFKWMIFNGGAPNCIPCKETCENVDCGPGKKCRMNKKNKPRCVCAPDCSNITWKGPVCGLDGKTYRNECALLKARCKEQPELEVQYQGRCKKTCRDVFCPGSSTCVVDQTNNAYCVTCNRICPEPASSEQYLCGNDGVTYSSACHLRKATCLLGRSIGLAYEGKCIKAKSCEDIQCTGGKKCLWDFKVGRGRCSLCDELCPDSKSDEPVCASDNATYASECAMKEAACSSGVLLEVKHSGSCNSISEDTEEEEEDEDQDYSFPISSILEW
Fibroblast growth factor 2 (Homo sapiens), sequence (P09038 whole entry, looked up): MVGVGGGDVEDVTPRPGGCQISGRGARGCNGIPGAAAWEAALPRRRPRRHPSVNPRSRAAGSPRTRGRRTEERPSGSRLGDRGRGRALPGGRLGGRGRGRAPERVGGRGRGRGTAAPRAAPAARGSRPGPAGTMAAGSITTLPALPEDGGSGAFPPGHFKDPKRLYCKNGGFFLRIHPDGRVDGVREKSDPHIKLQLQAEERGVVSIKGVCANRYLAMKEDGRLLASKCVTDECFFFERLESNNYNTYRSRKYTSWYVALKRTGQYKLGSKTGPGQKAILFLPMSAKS
Focal adhesion kinase 1 (Homo sapiens), sequence (Q05397 whole entry, looked up): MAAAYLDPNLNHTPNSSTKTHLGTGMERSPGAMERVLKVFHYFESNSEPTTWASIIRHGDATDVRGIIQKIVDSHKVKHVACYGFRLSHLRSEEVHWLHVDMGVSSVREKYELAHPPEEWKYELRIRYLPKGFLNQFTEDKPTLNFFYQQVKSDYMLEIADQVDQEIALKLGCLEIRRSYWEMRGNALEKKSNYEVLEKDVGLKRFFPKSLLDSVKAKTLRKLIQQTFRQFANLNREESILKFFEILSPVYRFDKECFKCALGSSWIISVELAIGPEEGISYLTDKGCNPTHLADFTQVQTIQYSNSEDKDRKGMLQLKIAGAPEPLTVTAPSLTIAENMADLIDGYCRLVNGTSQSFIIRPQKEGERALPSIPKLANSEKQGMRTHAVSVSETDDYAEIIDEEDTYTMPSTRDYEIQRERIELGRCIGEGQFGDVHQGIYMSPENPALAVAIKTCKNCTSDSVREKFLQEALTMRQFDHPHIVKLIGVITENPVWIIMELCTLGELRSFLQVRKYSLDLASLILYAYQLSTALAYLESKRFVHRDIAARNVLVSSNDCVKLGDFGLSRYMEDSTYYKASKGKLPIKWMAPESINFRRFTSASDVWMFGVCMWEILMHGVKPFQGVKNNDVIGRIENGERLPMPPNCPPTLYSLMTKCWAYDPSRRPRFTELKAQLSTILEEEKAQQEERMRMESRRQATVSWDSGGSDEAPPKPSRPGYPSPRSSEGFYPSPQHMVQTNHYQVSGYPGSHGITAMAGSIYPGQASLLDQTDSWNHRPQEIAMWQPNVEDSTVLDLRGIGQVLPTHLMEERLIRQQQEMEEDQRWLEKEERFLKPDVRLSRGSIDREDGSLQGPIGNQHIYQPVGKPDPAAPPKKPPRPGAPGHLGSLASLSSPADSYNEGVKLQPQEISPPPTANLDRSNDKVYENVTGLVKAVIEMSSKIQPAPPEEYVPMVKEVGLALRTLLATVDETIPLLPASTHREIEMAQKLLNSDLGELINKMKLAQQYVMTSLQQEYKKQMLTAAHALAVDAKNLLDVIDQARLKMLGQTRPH

Turning to `C=CCC(OC(C)=O)[C@@H]1[C@@H](N(Cc2ccc(-c3ccccc3)cc2)C(=O)c2cccc3ccccc23)c2cc(OCCCO)ccc2N1C(=O)c1ccc2ccccc2c1` (stereo not given in full), the composite z-score in experiment [1] was -0.173; in experiment [2], 0.216; in experiment [3], 0.529; in experiment [4], 0.728; in experiment [5], 0.424; in experiment [6], -0.198. In addition, the composite z-score is 0.243 in experiment [8]; 0.104 in experiment [9]; 0.0959 in [11]; 0.144 in experiment [16]; 0.0219 in [17]; -0.0928 in [18]. The composite z-score was 0.0249 in experiment [19] and 0.156 in [20]. Further, the z-score was 0.248 in experiment [7]; 0.209 (inactive) in [10]; -1.61 (inactive) in experiment [12]; 0.41 (inactive) in [13]; -0.155 (inactive) in experiment [14]; 0.108 (inactive) in experiment [15].

With `O=C1NC(=O)C2C1C=CC(C(O)c1ccc(F)cc1)N2Nc1ccccn1` (stereo not given), the composite z-score in experiment [1] was 0.842; in [2] it was 0.399; in experiment [3], 0.113; in experiment [4], 0.796; in experiment [5], 0.269; in [6], 0.0568. Besides, the composite z-score is -0.269 in experiment [8]; 0.118 in experiment [9]; -0.138 in [11]; -0.0345 in experiment [16]; -0.0645 in experiment [17]; 0.286 in [18]. Further, the composite z-score in [19] came to 0.0123; in experiment [20], 0.123. Also, the z-score in experiment [7] was -0.108; in experiment [10], -0.855 (inactive); in [12], 0.74 (inactive); in experiment [13], -1.36 (inactive); in [14] it was -0.136 (inactive); in [15], 0.0662 (inactive).

`O=C1O[C@H](c2ccccc2)[C@H](c2ccccc2)N2[C@H]1[C@@H](C(=O)N1CCN(c3ncccn3)CC1)[C@]1(C(=O)Nc3ccccc31)[C@H]2c1ccc(O)cc1`: the composite z-score in experiment [1] is 2.34; in experiment [2], 1.07; in [3], 0.759; in [4], 0.635; in experiment [5] it was 0.889; in experiment [6] it was 0.451. Moreover, the composite z-score in [8] was -0.116; in [9] it was 0.185; in experiment [11], 0.186; in experiment [16], -0.0699; in experiment [17], 0.0018; in experiment [18], 0.103. Also, the composite z-score in experiment [19] turned out to be 0.799; in experiment [20] it was 0.0388. Further, the z-score was 0.028 in experiment [7]; -1.3 (inactive) in [10]; -2.48 (inactive) in experiment [12]; -0.151 (inactive) in experiment [13]; 0.299 (inactive) in experiment [14]; -0.682 (inactive) in [15].

With `COCCCN1C(=O)[C@@]2(Cc3ccccc31)c1ccccc1C(=O)N(Cc1ccccc1OC)[C@H]2c1ccc(CO)cc1`, the composite z-score in [1] was -1.44; in [2], -0.717; in [3], -0.725; in experiment [4] it was 0.0715; in [5], -1.07; in [6] it was -0.665. The composite z-score in experiment [8] was -0.566; in experiment [9], -0.0303; in experiment [11], -0.0515; in experiment [16], -0.111; in experiment [17] it was -0.108; in [18] it was -0.596. Also, the composite z-score was -0.274 in [19] and 0.0923 in [20]. Moreover, the z-score in experiment [7] was 0.0581; in [10], -0.522 (inactive); in experiment [12], 0.532 (inactive); in experiment [13] it was 0.53 (inactive); in experiment [14], 0.0279 (inactive); in experiment [15], 1.2 (inactive).
